Reference: US20140271602, “NUCLEOTIDE-SPECIFIC RECOGNITION SEQUENCES FOR DESIGNER TAL EFFECTORS” (THE BROAD INSTITUTE INC., published 2014)

Target: T1, TALE1-HN (CACNA1C site 1 activator) (Xanthomonas (engineered), UniProt P14727 SEQ:1-983)
T1 chain: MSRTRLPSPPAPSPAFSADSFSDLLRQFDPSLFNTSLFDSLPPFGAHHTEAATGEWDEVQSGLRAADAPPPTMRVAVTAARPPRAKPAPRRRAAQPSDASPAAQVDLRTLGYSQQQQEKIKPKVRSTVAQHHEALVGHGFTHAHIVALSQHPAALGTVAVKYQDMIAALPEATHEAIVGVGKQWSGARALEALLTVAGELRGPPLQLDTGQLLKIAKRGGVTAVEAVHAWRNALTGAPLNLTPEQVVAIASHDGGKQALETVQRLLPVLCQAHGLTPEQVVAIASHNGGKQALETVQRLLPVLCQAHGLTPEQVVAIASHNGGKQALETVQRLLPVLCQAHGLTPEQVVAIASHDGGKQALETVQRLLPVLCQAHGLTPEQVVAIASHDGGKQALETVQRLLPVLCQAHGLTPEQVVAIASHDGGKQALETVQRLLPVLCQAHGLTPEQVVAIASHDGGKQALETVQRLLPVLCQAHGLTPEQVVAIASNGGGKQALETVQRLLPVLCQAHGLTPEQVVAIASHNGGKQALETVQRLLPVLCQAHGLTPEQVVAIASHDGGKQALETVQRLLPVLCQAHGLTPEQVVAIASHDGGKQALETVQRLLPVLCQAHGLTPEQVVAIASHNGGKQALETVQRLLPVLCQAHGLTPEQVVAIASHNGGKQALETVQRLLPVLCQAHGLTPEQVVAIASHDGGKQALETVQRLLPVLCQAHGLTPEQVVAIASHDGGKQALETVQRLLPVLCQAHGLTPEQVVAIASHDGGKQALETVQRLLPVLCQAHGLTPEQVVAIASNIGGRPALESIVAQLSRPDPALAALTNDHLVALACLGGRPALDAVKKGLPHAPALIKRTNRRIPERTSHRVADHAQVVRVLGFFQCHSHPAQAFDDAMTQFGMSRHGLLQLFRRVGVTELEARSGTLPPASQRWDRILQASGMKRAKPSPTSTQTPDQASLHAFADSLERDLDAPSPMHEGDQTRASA
Assay: cell_activity; luciferase reporter
Conditions: tags: VP64, 2A-GFP; dsDNA, one strand shown
Description: TALEs using NN, NK, NH, and HN as the G-targeting RVD were synthesized to target two distinct 18 bp target sites in the human CACNA1C locus. Changes in mRNA are measured using qRT-PCR as described previously. VP64, VP64 transcription activation domain. All results are collected from three independent experiments in HEK 293FT cells. Error bars indicate s.e.m.; n=3. FIG. 19(b) discloses SEQ ID NOS 63 and 62, respectively, in order of appearance.
To determine whether NH and HN are suitable replacements for NN as the G-specific RVD, specificity and activity strength of NN, NK, NH, and HN were directly compared. Two 18 bp targets within the CACNA1C locus in the human genome were chosen and four TALEs for each target were constructed, using NN, NK, NH, or HN as the G-targeting RVD (FIG. 19a). […] For each CACNA1C target site, four luciferase reporters were constructed: wild type genomic target, and wild type target with 2, 4, or all guanines mutated into adenines (FIG. 19a, G-to-A reporters), and compared the activity of each TALE using these reporters (FIG. 19a). […] Thus, focus was placed on the RVDs NN, NK, and NH in subsequent experiments to assess their usefulness in modulating transcription at endogenous human genome targets.

Sequence | binding signal
TCAACCCCTGCCGGCCCA | 30.8 % reduction vs wild-type site
